High-throughput results: PubChem, NMMLSC
BoNT A protease: inhibitors of Botulinum neurotoxin A light chain protease | inhibition, % at 10 µM | actives 0.17% (n = 360,000) | multiplex microsphere protease substrate cleavage, flow cytometry | AID 588499; note: plate controls were buffer without enzyme for full effect and enzyme alone for no effect
Anthrax LF prot: blocks Bacillus anthracis lethal factor protease | AID 588501 | multiplex microsphere protease cleavage assay, LF | inhibition, % at 10 µM | actives 0.12% (n = 360,000) | P15917; note: plate controls were buffer without enzyme for full effect and enzyme alone for no effect
Target sequence (P15917 whole entry, looked up): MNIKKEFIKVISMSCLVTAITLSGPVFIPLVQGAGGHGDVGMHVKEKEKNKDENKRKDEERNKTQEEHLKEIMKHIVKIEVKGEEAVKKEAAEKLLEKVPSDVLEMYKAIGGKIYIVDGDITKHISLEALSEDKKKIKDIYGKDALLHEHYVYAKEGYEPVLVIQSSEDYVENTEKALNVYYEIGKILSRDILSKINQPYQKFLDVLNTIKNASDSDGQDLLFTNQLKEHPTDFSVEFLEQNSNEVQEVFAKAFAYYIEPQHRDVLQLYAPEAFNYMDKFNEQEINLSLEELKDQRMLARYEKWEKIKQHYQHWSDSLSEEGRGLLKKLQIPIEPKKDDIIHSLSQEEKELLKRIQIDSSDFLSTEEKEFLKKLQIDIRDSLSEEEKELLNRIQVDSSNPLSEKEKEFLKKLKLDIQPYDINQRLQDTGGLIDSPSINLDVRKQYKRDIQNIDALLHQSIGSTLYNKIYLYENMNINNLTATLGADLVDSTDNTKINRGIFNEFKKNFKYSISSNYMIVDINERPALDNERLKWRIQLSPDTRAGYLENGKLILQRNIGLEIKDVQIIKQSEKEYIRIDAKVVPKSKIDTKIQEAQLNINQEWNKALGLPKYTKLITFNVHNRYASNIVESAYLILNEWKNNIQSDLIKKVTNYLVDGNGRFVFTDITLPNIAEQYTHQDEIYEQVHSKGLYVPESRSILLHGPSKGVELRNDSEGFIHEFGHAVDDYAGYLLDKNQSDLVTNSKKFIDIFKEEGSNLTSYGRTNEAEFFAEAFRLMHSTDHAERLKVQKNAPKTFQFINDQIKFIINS
Bead autofluor: counter-screen for toxin protease inhibitors: compound fluorescence; compound autofluorescence counterscreen, microsphere flow cytometry; stronger effect = higher value; fluorescence intensity (concentration not given with the values); actives 3.1% (n = 360,000); AID 624483; in the data active = fluorescence intensity above about 16000; inconclusive = no clear call, values can overlap the other calls
BoNT-F LC inh: BoNT F light chain protease inhibition | Multiplex microsphere protease cleavage assay, flow cytometry | inhibition, % at 10 µM | actives 0.22% (n = 360,000) | AID 588497; in the data active = inhibition above about 35%, passing the limit was not always enough; inconclusive = no clear call, values can overlap the other calls; note: plate controls were buffer without enzyme for full effect and enzyme alone for no effect
The depositor's hits bear a star; ? = inconclusive. Most compounds without a hit are left out; they make up all but 3.5% or so of the library. Cut-off read from the data, not from the text of the source, unless noted: active = inhibition above about 30%; inconclusive = no clear call, values can overlap the other calls; inactive = below that.

SMILES	BoNT A protease	Anthrax LF prot	Bead autofluor	BoNT-F LC inh
COCCNC(=O)C[C@H]1C[C@H]2c3cc(NS(=O)(=O)c4ccc(F)cc4)ccc3O[C@H]2[C@H](CO)O1	-0.4	-4.3	3462	0.2
CC(C)C[C@H]1CN(CCCC[C@H]2CNC(=O)C(=O)N2CC2CCCCC2)C(=O)C(=O)N1CCc1ccc(O)cc1	-0.5	-5.4	5868	3.1
CCN(CC)S(=O)(=O)c1ccc(NC(=O)COC(=O)CN2C(=O)c3ccccc3C2=O)cc1	2.2	2.7	22134*	1.7
CCCC(=O)n1nc(-c2cccnc2)nc1N	?	-2.1	23837*	-4.8
COC(=O)Nc1ccc(=O)n(Cc2c(Cl)cccc2Cl)c1	-1.3	-1.8	23829*	-7.1
c1ccc(Cc2nnc3sc(Nc4ccccc4)nn23)cc1	?	0.4	16579*	-3.1
Cc1ccc(-c2[nH]nc(N)c2N=Nc2cccc(Cl)c2C)cc1	-1.7	-5.7	4762	-17.9
C[C@@H]1CN([C@H](C)CO)S(=O)(=O)c2ccc(C#Cc3ccccc3)cc2O[C@H]1CN(C)C(=O)Nc1ccc2c(c1)OCO2	0.2	-8.1	2957	-10.9
CC(=O)Nc1ccccc1C	-0.3	-3.6	5738	0.4
CCN(CC)C(=O)c1ccc(N2C(=O)C3CC=C(Cl)CC3C2=O)cc1 (configuration not stated)	1.6	0.1	9057	6.2
Cc1c(Br)cc(C(=O)NC2CCCCC2)c(C)c1C	?	0.2	23067*	-1.7
Cc1nn(CC(N)=O)c(=O)c2ccccc12	-0.3	-3.9	2840	-5.1
Cc1noc(C)c1C(=O)NC1CCCc2ccccc21 (configuration not stated)	-3.6	-0.3	21318*	-4.7
CCOC(=O)C1(C)CCCN(C(=O)c2c(-c3ccccc3)noc2C)C1 (configuration not stated)	-0.6	1.8	4126	-5.8
CN1CCN(Cc2c(O)ccc3c(-c4ccccc4)cc(=O)oc23)CC1	?	-4.2	23428*	-1.8
Cc1ccccc1-c1nn[nH]n1	-5.0	-0.2	21118*	-4.8
O=C(OCc1ccccc1F)c1cc2ccccc2cc1O	3.6	2.1	3511	-14.5
O=C(O)c1ccccc1-c1ccccc1C(=O)NCCCO	?	1.6	20852*	1.4
CN(C)c1ccc(NC(=O)Nc2cccc(Cl)c2)cc1	1.6	-10.8	19659*	-20.1
O=C(NCc1ccccc1)c1cc(C2COCCN2S(=O)(=O)c2cccs2)on1 (configuration not stated)	0.4	-2.5	2918	-4.9
O=S(=O)(c1cccc(-c2nnc(-c3cccnc3)o2)c1)N1CCCCC1	?	-0.3	19643*	1.4
Cn1c(CNC(=O)c2ccco2)nnc1SCC(=O)Nc1ccc(Br)cc1F	-1.0	-0.5	2580	-15.9
COc1ccc(NC(=O)C2CCN(S(=O)(=O)c3ccc(C)cc3)CC2)cc1OC	-4.5	0.0	25551*	-7.0
Nc1ccc(/C=C/c2ccc3ncccc3c2)cc1	0.6	0.5	4114	7.1
O=C(NCc1ccco1)C1CN(S(=O)(=O)c2ccccc2)CCN1S(=O)(=O)c1ccccc1 (configuration not stated)	4.4	1.3	20955*	6.3
SMILES	BoNT A protease	Anthrax LF prot	Bead autofluor	BoNT-F LC inh
Cc1cc(C)c2c(n1)nn1c(NCCN3CCOCC3)cc(C)nc21	0.2	0.1	23370*	3.8
CC(=O)c1cccc(NC(=O)c2onc(C)c2Cl)c1	0.2	1.9	5061	0.1
Cc1cccc(C)c1N1CCN(c2nc(N(C)C)oc(=O)c2C#N)CC1	0.3	0.8	23077*	2.3
Cc1cccc(OCCC(=O)NNC(=O)c2ccoc2C)c1	2.5	1.3	4609	8.0
O=C1N/C(=C\c2ccc(O)cc2)C(=O)c2ccccc21	4.6	-8.2	19019*	5.3
CCOC(=O)[C@]12CCC=C1N(Cc1ccc3c(c1)OCO3)C(=O)[C@H](CC(=O)NCC13CC4CC(CC(C4)C1)C3)C2	0.6	-0.5	4123	2.1
O=C(NCCN1CCC(n2c(=O)[nH]c3ccccc32)CC1)c1ccc(C(F)(F)F)cc1C(F)(F)F	0.1	-5.0	6452	-8.8
O=C(CCN1CCCCC1)Nn1c(=S)[nH]c2ccccc2c1=O	?	-2.5	23257*	-2.7
Cc1c(C(=O)NC2=NCCS2)oc2ccccc12	-1.3	-0.9	21128*	-11.8
CCNC(=O)C1(C)CCCN(C(=O)c2ccc(F)c(C)c2)C1 (configuration not stated)	-0.3	-4.7	3668	8.8
CCOc1ccc(CNC(=O)CN2C(=O)CSc3ccc(S(=O)(=O)N4CCOCC4)cc32)cc1	-0.1	-2.5	3455	-2.6
Cc1cccc(N=Nc2c(N)n[nH]c2-c2ccc(Cl)cc2)c1	0.6	-6.3	20404*	-2.4
COc1ccccc1C(CNC(=O)CNC(=O)c1cccc(Cl)c1)N1CCCC1 (configuration not stated)	-3.9	-1.5	?	15.3
COc1cc2c(cc1NC(=O)CCCN1C(=O)CCC1=O)oc1ccccc12	0.3	-1.5	2678	-8.1
COc1ccc(C2C(C(C)=O)=C(O)C(=O)N2C)c(OC)c1 (configuration not stated)	-0.8	6.6	3990	?
Cc1ccc(CNC(=O)c2cc(C)nn2-c2ccccc2)cc1	0.5	-2.0	4071	1.3
C[C@H]1CN([C@@H](C)CO)C(=O)c2cc(Br)cnc2O[C@H]1CN(C)Cc1ccccc1C(=O)O	0.2	2.7	3417	11.5
CCC(=O)Nc1ccc(C(=O)CSc2nnc(-c3ccc(O)cc3)n2CC2CCCO2)cc1OC (configuration not stated)	2.2	-2.6	20195*	1.6
O=C(CNCc1ccccc1Cl)Nc1ccc2c(c1)OCCO2	-0.5	-6.5	6224	-20.1
Cc1cccc2cc(C(c3nnnn3Cc3ccc4c(c3)OCO4)N3CCCC3)c(=O)[nH]c12 (configuration not stated)	0.2	-1.2	6840	-11.6
C[C@@H]1CN([C@H](C)CO)C(=O)CCCn2cc(nn2)CO[C@H]1CN(C)C(=O)Nc1ccc2c(c1)OCO2	-0.3	2.7	3425	-2.9
O=C(NCC1CCCO1)c1cccc(C(=O)NCC2CCCO2)c1 (configuration not stated)	1.3	-18.8	3758	?
Cc1csc(NC(=O)c2nc(-c3ccccc3)n(-c3ccccc3)n2)n1	0.6	0.8	22922*	1.8
N#CC1=C2CCCCC2(O)NC1=O (configuration not stated)	-0.4	3.3	3848	3.3
O=C1C2C3C=CC(C3=C3CCCCC3)C2C(=O)N1c1ccccc1 (configuration not stated)	0.2	1.9	2869	-3.8
SMILES	BoNT A protease	Anthrax LF prot	Bead autofluor	BoNT-F LC inh
Cc1cccc(NC(=O)CN2CCC(C(=O)c3ccc4c(c3)OCCO4)CC2)c1	0.2	7.2	3710	-8.4
CN(C1CCCCC1)S(=O)(=O)Cc1ccccc1	3.3	3.4	22622*	2.1
Cc1cccc(C)c1NC(=O)CSc1nnc(Cn2nnc(-c3ccccc3)n2)n1-c1ccccc1	?	0.6	19692*	0.5
C=CCn1c(SCc2ccccc2)nc(O)cc1=O	1.1	0.4	4153	-0.7
Cn1cnc2ncnn2c1=S	0.2	-0.9	2807	-2.9
O=C(NCCN1CCOCC1)c1cc(-c2ccco2)on1	-3.5	-6.4	17211*	-6.7
CC(C)C(=O)Nc1nnn(C)n1	1.2	-1.9	22504*	1.4
COCCCNC(=O)c1c(NC(=O)c2ccccc2Cl)n(Cc2ccccc2)c2nc3ccccc3nc12	?	12.2	18554*	10.5
Cc1noc(NS(=O)(=O)c2ccc(NC(=O)CSc3nc4ccccc4[nH]3)cc2)c1C	-0.6	0.1	10517	-4.2
CC1CCN(C(=O)COC(=O)c2cccc(S(=O)(=O)N3CCOCC3)c2)CC1	-0.1	-7.0	3922	8.0
O=[N+]([O-])/C=C\c1ccc(N2CCCC2)c(F)c1	60.2*	32.0*	9527	20.6
